ID4 binder: binders of human ID4 protein. small molecule microarray, Flag-ID4 binding, fluorescence F/B. calls only. hit rate 1.2% among 31,000; call rule not given here;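 note: a binder raises fluorescence above local background on the spot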
Target sequence (P47928 whole entry, looked up): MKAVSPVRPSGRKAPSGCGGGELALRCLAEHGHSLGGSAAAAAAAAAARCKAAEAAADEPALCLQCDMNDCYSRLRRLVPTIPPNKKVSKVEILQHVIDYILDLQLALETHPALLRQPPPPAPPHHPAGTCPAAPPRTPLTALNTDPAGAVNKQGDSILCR
STK33 inh: inhibitors of human STK33 kinase; Q9BYT3; ADP-Glo luminescence, MBP substrate; inhibition, % at 12.5 µM; hit rate 0.44% among 27,000; AID 2322; in the data active = inhibition above about 20%
* marks the source's active call; other numbers are inactive results; i = inactive; . = not tested or not shown; + = active, no number. The full list was thinned out, with hits kept by preference.

SMILES	ID4 binder	STK33 inh
C[C@@H]1CN([C@@H](C)CO)C(=O)c2cc(NC(=O)CCCN(C)C)ccc2O[C@@H]1CN(C)Cc1ccc(C(=O)O)cc1	+	.
CCN(CC(=O)Nc1cccc(F)c1)S(=O)(=O)c1ccc(C)cc1	i	0.4
C[C@@H]1CN([C@@H](C)CO)C(=O)CCCn2cc(nn2)CO[C@@H]1CN(C)Cc1ccc(Cl)c(Cl)c1	i	5.6
O=C(O)C1C2C=CC(O2)C1C(=O)Nc1ccc(S(=O)(=O)N2CCc3ccccc32)cc1 (configuration not stated)	+	-2.3
N#CCc1ccc(NC(=O)Cc2ccccc2[N+](=O)[O-])cc1	i	-5.2
CC(C)(C)c1ccc(S(=O)(=O)NCCC(=O)O)cc1	i	-0.3
O=C(O)c1ccc(CSc2n[nH]c(-c3ccco3)n2)cc1	+	-2.2
COc1cc(CNC2CCCC2)ccc1OCC(N)=O	i	1.9
C[C@H]1CN([C@@H](C)CO)S(=O)(=O)c2ccc(-c3ccc(C#N)cc3)cc2O[C@H]1CN(C)C(=O)Nc1cc(F)ccc1F	+	.
CNC[C@@H]1Oc2ncc(C3=CCCCC3)cc2C(=O)N([C@H](C)CO)C[C@@H]1C	i	.
COc1ccc(NC(=O)CSc2nc(C(C)(C)C)cs2)cc1	i	8.2
COCCOC(=O)N1C(=O)[C@@]2(c3cc(C#CCC(C(=O)OC)C(=O)OC)ccc31)[C@H](C(N)=O)[C@H]1C(=O)O[C@H](c3ccccc3)[C@H](c3ccccc3)N1[C@@H]2c1ccccc1OCCO	i	12.0
Cc1noc(C)c1NC(=O)Nc1ccc2c(c1)C(=O)N([C@H](C)CO)C[C@H](C)[C@H](CN(C)Cc1ccc(Cl)c(Cl)c1)OCCCC[C@@H](C)O2	.	-0.5
CNC[C@@H]1Oc2ccc(NC(=O)Nc3c(C)noc3C)cc2CC(=O)N([C@H](C)CO)C[C@H]1C	+	.
CCC(=O)N(C)C[C@@H]1Oc2cc(-c3cccc(OC)c3)ccc2S(=O)(=O)N([C@@H](C)CO)C[C@@H]1C	+	.
CNC[C@H]1Oc2ncc(C3=CCCCC3)cc2C(=O)N([C@@H](C)CO)C[C@H]1C	+	.
N=c1ncn(Cc2ccccc2)c2nc(SCC(=O)O)[nH]c12	i	-1.6
CCCC(=O)N(CCc1c[nH]c2ccccc12)[C@@H]1CC(C(=O)NCCO)=C[C@H](Oc2c(I)cc(CO)cc2OC)[C@H]1O	+	.
O=C(COc1ccc(I)cc1)Nc1cccnc1	i	0.2
C[C@@H]1CN([C@@H](C)CO)C(=O)c2cccc(NC(=O)c3nc4ccccc4s3)c2O[C@H]1CN(C)C(=O)Nc1cccc2ccccc12	i	.
C[C@H]1CN([C@@H](C)CO)C(=O)c2cc(NS(=O)(=O)c3cn(C)cn3)ccc2O[C@@H]1CN(C)Cc1ccccc1	+	.
O=C(C[C@H]1C=C[C@@H](NC(=O)CC2CC2)[C@@H](CO)O1)NCC(F)(F)F	i	.
COc1ccc(NC(=O)Nc2cccc3c2O[C@@H](CN(C)S(=O)(=O)c2ccc(Cl)cc2)[C@@H](C)CN([C@@H](C)CO)C3=O)cc1	i	.
C[C@@H]1CN([C@H](C)CO)C(=O)Cc2cc(NS(=O)(=O)c3ccc(Cl)cc3)ccc2O[C@@H]1CN(C)Cc1ccc(-c2ccccc2)cc1	.	6.2
C[C@H](CO)N1C[C@H](C)[C@@H](CN(C)C(=O)Nc2cc(F)ccc2F)Oc2cc(C#CC3CCCC3)ccc2S1(=O)=O	i	.
SMILES	ID4 binder	STK33 inh
CC(C)NC(=O)Nc1ccc2c(c1)C(=O)N([C@H](C)CO)C[C@H](C)[C@H](CN(C)C(=O)c1ccncc1)OCCCC[C@H](C)O2	i	.
CC(C)NC(=O)N(C)C[C@H]1OCCCC[C@@H](C)Oc2ccc(NC(=O)CCCN(C)C)cc2C(=O)N([C@@H](C)CO)C[C@H]1C	i	.
COc1ccc(C(=O)O[C@H]2CC(C)=CC[C@]3(C)[C@@H]2[C@](O)(C(C)C)C[C@@H]3O)cc1	i	-5.2
Cc1noc(C)c1NC(=O)N(C)C[C@H]1Oc2ccc(NC(=O)Nc3ccc(F)cc3)cc2CC(=O)N([C@@H](C)CO)C[C@@H]1C	.	-3.4
C[C@@H]1CN([C@@H](C)CO)C(=O)c2cccc(NC(=O)c3cnccn3)c2O[C@@H]1CN(C)C(=O)Nc1ccccc1	i	.
N#CCCN(CCC#N)C(=O)c1cc(-c2ccccc2)nc2ccccc12	+	0.1
CNC[C@@H]1OCCCC[C@H](C)Oc2ccc(NC(=O)Nc3ccc4c(c3)OCO4)cc2C(=O)N([C@H](C)CO)C[C@@H]1C	i	.
COC(=O)CSc1nc2ccccc2[nH]1	.	-0.7
O=C(CSc1n[nH]c(-c2ccco2)n1)N1c2ccccc2Sc2ccccc21	i	-1.6
CNC[C@H]1Oc2ccc(NC(=O)Nc3ccc4c(c3)OCO4)cc2C(=O)N([C@@H](C)CO)C[C@H]1C	+	.
CNC[C@H]1Oc2ccc(NC(=O)CCN3CCOCC3)cc2CC(=O)N([C@@H](C)CO)C[C@@H]1C	+	1.9
CC(NS(=O)(=O)c1ccccc1)C(=O)Nc1ccc(F)c(Cl)c1 (configuration not stated)	i	-4.2
COc1cccc(CNc2nc3nc(C)c(Cc4ccccc4)c(=O)n3[nH]2)c1	+	-0.4
C[C@@H]1CCCCO[C@H](CN(C)C(=O)c2ccccc2)[C@@H](C)CN([C@@H](C)CO)C(=O)c2cc(NS(C)(=O)=O)ccc2O1	i	.
COc1ccc([Si](C)(C)[C@H]2[C@H](CCn3cc(CCO)nn3)O[C@@]3(C(=O)N(Cc4ccc(N5CCC5=O)cc4)c4ccccc43)[C@@H]2C)cc1	i	18.9
C[C@@H]1CN([C@H](C)CO)C(=O)c2cccc(NC(=O)c3nc4ccccc4s3)c2O[C@H]1CN(C)C(=O)Nc1cccc2ccccc12	+	.
CNC[C@@H]1Oc2ccc(NC(=O)Nc3ccc4c(c3)OCO4)cc2C(=O)N([C@H](C)CO)C[C@H]1C	+	.
O=C(O)CCCCCCC(=O)Nc1ccc(C2CC(CSc3nc(-c4ccccc4)c(-c4ccccc4)o3)OC(c3ccccc3)O2)cc1 (configuration not stated)	+	.
CS(=O)(=O)N(CC(=O)Nc1ccc(Br)c(Cl)c1)c1cccc([N+](=O)[O-])c1	i	-2.2
O=S(=O)(c1ccc(Cl)cc1)N1CCc2ccccc21	.	2.1
C/C=C/c1ccc2c(c1)O[C@H](CN(C)S(=O)(=O)c1ccc(F)cc1)[C@H](C)CN([C@H](C)CO)S2(=O)=O	i	.
CNC[C@H]1Oc2ccc(NC(=O)NC(C)C)cc2CC(=O)N([C@H](C)CO)C[C@@H]1C	i	.
CNC[C@@H]1Oc2ccc(NC(=O)Nc3cccc4ccccc34)cc2CC(=O)N([C@@H](C)CO)C[C@H]1C	+	.
COc1cc(/C=C2\Oc3cc(O)ccc3C2=O)ccc1O	.	78.2*
C[C@H](CO)N1C[C@H](C)[C@H](CN(C)C(=O)Nc2ccccc2)Oc2ccc(NC(=O)CCCN(C)C)cc2C1=O	i	-1.5
SMILES	ID4 binder	STK33 inh
CC(C)NC(=O)N(C)C[C@@H]1OCCCC[C@@H](C)Oc2ccc(NC(=O)CCCN(C)C)cc2C(=O)N([C@@H](C)CO)C[C@H]1C	i	.
Cc1cc(=O)oc2cc(OC(C)C(=O)Nc3sc4c(c3C(N)=O)CCCC4)ccc12 (configuration not stated)	+	6.3
Cc1ccc(S(=O)(=O)NCCCO)cc1C(=O)O	+	-0.9
Cn1c(SCC(=O)c2ccc(Cl)cc2)nnc1-c1ccncc1	i	-3.7
C[C@H](CO)N1C[C@H](C)[C@H](CN(C)C(=O)NC2CCCCC2)Oc2ccc(NS(=O)(=O)c3cn(C)cn3)cc2CC1=O	.	-2.3
COc1cccc(-c2ccc3c(c2)O[C@@H](CN(C)C)[C@H](C)CN([C@H](C)CO)S3(=O)=O)c1	i	.
